The values below come from PubChem BioAssay AID504833 (Johns Hopkins Ion Channel Center, 2011).

Out of some 2,500 compounds screened, about 2,200 (88%) were called active.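 Rule for the calls: active = primary screen active, with duplicate mean activation above negative control mean plus 3 SD (cut at about 11% in these data); inactive = the rest.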 The set was probably picked from earlier hits. Not all results are given here.

In this assay the target is High affinity choline transporter 1 (Homo sapiens) (UniProt Q9GZV3). The experiment in a line: CHT activators, confirmation, cell-based, membrane potential dye, duplicate (AID 504833). The note with it: CHT-expressing cells, membrane potential dye fluorescence (FDSS); at 10 µM; stronger effect = higher value; % of choline EC20–EC90 response window; HEK293 expressing CHT LV-AA mutant; choline added at its EC20.
Chain of High affinity choline transporter 1 (Homo sapiens) (Q9GZV3 whole entry, looked up): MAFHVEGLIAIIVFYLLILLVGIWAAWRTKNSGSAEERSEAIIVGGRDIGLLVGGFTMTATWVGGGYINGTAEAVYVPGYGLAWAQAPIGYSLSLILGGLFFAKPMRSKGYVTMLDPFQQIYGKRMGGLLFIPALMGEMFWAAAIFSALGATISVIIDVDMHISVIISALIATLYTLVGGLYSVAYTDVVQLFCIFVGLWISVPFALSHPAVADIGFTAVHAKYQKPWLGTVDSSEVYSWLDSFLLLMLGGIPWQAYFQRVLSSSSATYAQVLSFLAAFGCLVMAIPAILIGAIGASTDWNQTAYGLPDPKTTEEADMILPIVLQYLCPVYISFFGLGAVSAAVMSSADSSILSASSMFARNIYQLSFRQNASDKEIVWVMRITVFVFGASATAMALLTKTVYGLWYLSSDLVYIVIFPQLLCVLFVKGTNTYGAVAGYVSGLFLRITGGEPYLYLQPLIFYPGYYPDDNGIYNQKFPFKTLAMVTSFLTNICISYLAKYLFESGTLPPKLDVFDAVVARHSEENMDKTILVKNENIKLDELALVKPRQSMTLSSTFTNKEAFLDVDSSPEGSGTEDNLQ
Consider `Cc1c(CCOC(=O)CC23CC4CC(CC(C)(C4)C2)C3)sc[n+]1Cc1ccc([N+](=O)[O-])cc1`, for which the activation is 26.9% (active).

Regarding `COc1cc2c(cc1OC)C(c1cccc([N+](=O)[O-])c1)=NCC2`, the activation was 68.6% (active).

On to `C[C@]1(C(=O)NCCc2c[nH]c3ccccc23)C=C[C@@H](Cc2ccccc2)N1C(=O)c1ccccc1`, for which the activation was 10.8% (active).

On to `COc1ccc(Cn2c(-c3ccc(Cl)cc3)c[n+]3ccccc23)cc1`, for which the activation was 73.3% (active).

For the molecule `CC1(C)Cc2c(sc3nc4n(c(=N)c23)CCCCC4)CO1`, the activation is 40.2% (active).

Regarding `CCN1CCCC1CNC(=O)c1cc2c(=O)n(C)c3ccccc3c2n1C` (stereo not drawn), the activation was 44.7% (active).

Take `CC(Sc1nc2ccccc2c(=O)n1Cc1ccco1)C(=O)c1ccccc1` (stereo not drawn): the activation is 16.9% (active).

Turning to `Nc1ccccc1SCc1cc([N+](=O)[O-])cc2c1OCOC2`, the activation is 33.2% (active).

As for `C=CCNc1nnc(C)c2ccccc12`, the activation was 55.7% (active).

Take `CCCCCCCCCCOC(=O)Cn1c(COc2ccc(C)cc2)[n+](C)c2ccccc21`: the activation was 49.5% (active).

Consider `Cc1ccccc1C(=O)NCC(c1ccco1)N1CCc2ccccc21` (stereo not drawn), for which the activation was 9.36% (inactive).

Take `COc1ccccc1NC(=O)CSc1nnc(-c2ccoc2C)n1CCc1ccccc1`: the activation is 3.73% (inactive).

Take `COc1cccc(C(=O)NC(=O)Nc2nc(C)cc(C(F)(F)F)n2)c1`: the activation is 49.4% (active).

As to `Cn1c(=O)n(Cc2ccco2)c(=N)c2c3c(sc21)CCCC3`, the activation is 30.6% (active).

As for `Cc1ccc(-n2c(C)cc(/C=N\NC(=O)CC(=O)NC(C)C)c2C)cc1`, the activation is 33.2% (active).

Take `CC(=O)N1CC[n+]2c(-c3ccc([N+](=O)[O-])cc3)csc21`: the activation was 38.1% (active).

For the molecule `CN(C)/C=C/C(=O)c1cnc2sccn2c1=O`, the activation was 42.8% (active).

Take `CCCCCCCCCCOC(=O)Cn1c(COc2cccc(OC)c2)[n+](C)c2ccccc21`: the activation is 63.2% (active).

With `Cc1nnc(-c2ccc(Oc3ccc(C)c(C)c3)c([N+](=O)[O-])c2)o1`, the activation is 15% (active).

On to `Cn1c(=O)[nH]c(=O)c2c1nc(N1CCN(CCO)CC1)n2CCSc1nc2ccccc2s1`, for which the activation was 69.4% (active).

In the case of `O=C(Nc1ccncc1)c1ccc(Cl)c([N+](=O)[O-])c1`, the activation is 35.4% (active).

On to `Cc1c(C)c2c(OCC(=O)N[C@@H](C(=O)O)c3ccccc3)cc3c(c2oc1=O)CCC(C)(C)O3`, for which the activation was 7.79% (inactive).

Turning to `Cn1c(=NC(=O)c2cnccn2)sc2ccccc21`, the activation is 55.7% (active).

Take `Cc1cc(=O)oc2c(C)c(OC(C)C(=O)NC3CCN(Cc4ccccc4)CC3)ccc12` (stereo not drawn): the activation is 56.9% (active).

For `Cc1nnc(C)c2c(C)n(N)c(C)c12`, the activation was 19.2% (active).

With `COc1ccc2c(c1)cc1n2CCN=C1NN`, the activation was 49% (active).

As for `O=C(c1ccc(F)c(S(=O)(=O)N2CCOCC2)c1)N(CCc1ccccc1)Cc1ccccc1`, the activation was 19.7% (active).

For `COC(=O)c1sc(C(F)(F)F)c(-c2ccccc2)c1S(=O)(=O)N(C)C`, the activation is 27.1% (active).

Regarding `CCCCn1c(N)c(N(CCC(C)C)C(=O)c2ccc(COc3ccccc3)o2)c(=O)[nH]c1=O`, the activation was 24.5% (active).

Consider `Cc1nc2ccccc2c(=O)n1CCCn1ccnc1`, for which the activation is 22.6% (active).

For the molecule `CCN1C(=NCCc2cccnc2)N[C@@H](c2ccccc2)[C@H](C(=O)OC)[C@H]1C`, the activation is 14% (active).

Turning to `CCOC(=O)c1cccnc1NC(=O)c1ccncc1`, the activation is 35.3% (active).

For `Cc1nc(N=C(N)N)nc2c(C)cccc12`, the activation is 49.8% (active).

`CCn1c(/C=C/Nc2ccccc2)[n+](CC)c2ccc(C(=O)OCC(F)(F)F)cc21`: the activation was 68.4% (active).

For the molecule `CN1CCN(c2nc(Nc3ccc(O)cc3)nc3ccccc23)CC1`, the activation was 44.2% (active).

Turning to `Cc1ccc2c(c1)N(CC(=O)N(Cc1ccccn1)Cc1ccco1)C(=O)C(C(C)C)O2` (stereo not drawn), the activation was 30.6% (active).

Take `O=C1c2ccccc2C(=O)c2c1cccc2N1CCN(CCO)CC1`: the activation was 47.2% (active).

For `COc1cc2c(cc1OC)C(Nc1ccc(S(N)(=O)=O)cc1)=NC(C)(C)C2`, the activation is 71.7% (active).

Turning to `Nc1scc[n+]1Cc1cccc2cccnc12`, the activation is 42.7% (active).

`COc1ccccc1NC(=O)CN(c1ccccc1OC)S(=O)(=O)c1ccccc1`: the activation was 12% (active).

In the case of `CCOC(=O)c1cn(CC)c2cc(F)c(F)cc2c1=O`, the activation was 50.9% (active).

For `CC1=CC(C)(C)N(C(=O)CSc2nnc(-c3ccccc3)o2)c2ccc(C)cc21`, the activation was 7.25% (inactive).

As for `Clc1ccc(C[n+]2cc(-c3ccc(Cl)cc3)n3c2CCC3)cc1`, the activation is 57.3% (active).

On to `CC(C)CC(COCc1ccc(Cl)cc1)N1CCN(C(=O)c2ccc(C(F)(F)F)cc2)CCC1=O` (stereo not drawn), for which the activation is 33.6% (active).

As for `O=C(Nc1ccccc1N1CCN(c2ccccc2)CC1)c1cccc(F)c1`, the activation was 36.2% (active).

Take `CN1CCN(c2cc3c(cc2F)c(=O)c(C(=O)O)cn3CCF)CC1`: the activation is 63.4% (active).

For the molecule `Cc1nc2c(-c3ccccc3)c(C)[nH]n2c(=O)c1Cl`, the activation was 8.04% (inactive).

`CN1CCc2c(sc3c2c(NCc2ccco2)nc2nnnn23)C1`: the activation is 73.5% (active).

For the molecule `Clc1ccc(COn2c(-c3ccc(Cl)cc3Cl)nc3ncccc32)cc1`, the activation is 36.3% (active).

Consider `CC(=O)c1ccccc1OCc1ccc(C(=O)c2ccccc2)cc1`, for which the activation is 25% (active).

Regarding `CCOc1ccc(C2c3[nH]c4ccccc4c3CCN2Cc2cccn2-c2ncccn2)cc1` (stereo not drawn), the activation was 17.1% (active).

On to `C[C@H]1CCC(=O)N([C@H](CSc2ccccc2)Cc2ccccc2)CC1`, for which the activation is 12% (active).

Turning to `CN(C)c1ccnc(Nc2ccc(F)cc2)c1C#N`, the activation was 52.3% (active).

As for `COc1ccc(Nc2nnc(C)c3ccccc23)cc1`, the activation is 38.3% (active).

As to `COC(=O)c1ccc(C(NC(=O)OCc2ccccc2)/C(C)=C/[C@@H](C)C(=O)NCc2ccc(OC)c(OC)c2)cc1` (stereo partly drawn), the activation was 22.6% (active).

As to `Cc1cc(NC(=O)c2cnn3cccnc23)n(-c2ccccc2)n1`, the activation was 52.8% (active).

For the molecule `Cc1cccn2c(=O)c3cc(C#N)c(=O)n(CCCN4CCOCC4)c3nc12`, the activation was 42.7% (active).

Consider `COc1ccc2nc(/N=C(\N)NC(=O)Nc3ccccc3)nc(C)c2c1`, for which the activation is 6.06% (inactive).

With `COc1nc(N=C(N)N)nc2c(C)cccc12`, the activation is 40.5% (active).

In the case of `CCCCN(CCCC)CC(O)Cn1c2ccccc2c(=O)c2ccccc21` (stereo not drawn), the activation is 44.6% (active).

In the case of `CCn1cc(S(=O)(=O)c2cccc(C)c2)c(=O)c2cc(F)c(N3CCN(C)CC3)cc21`, the activation was 52.5% (active).

Regarding `O=C(C1=C(O)C(=O)N(Cc2ccccc2)C1c1ccco1)c1ccco1` (stereo not drawn), the activation was 9.6% (inactive).

`O=C(COC(=O)C1CCN(S(=O)(=O)c2ccc3c(c2)OCCO3)CC1)Nc1ccccc1OC(F)F`: the activation is 4.44% (inactive).

In the case of `N#C/C(=C\c1ccc(-c2cccc([N+](=O)[O-])c2)o1)C(=O)NCCN1CCOCC1`, the activation is 15.6% (active).

Regarding `N#Cc1ccc(/C=C2\CCn3c2nc2cc(C(=O)O)ccc2c3=O)cc1`, the activation was 48.6% (active).

Take `COc1ccc(CC2c3cc(OC)c(OC)cc3CC[N+]2(C)CCC(=O)OCCCCCOC(=O)CC[N+]2(C)CCc3cc(OC)c(OC)cc3C2Cc2ccc(OC)c(OC)c2)cc1OC` (stereo not drawn): the activation was 35.7% (active).

As for `CC(Nc1nc(N2CCN(CCO)CC2)nc2ccccc12)c1ccccc1` (stereo not drawn), the activation is 24.3% (active).

With `COc1ccc(C(O)(C2CCCCC2)C(CN2CCCC2)c2ccccc2)cc1` (stereo not drawn), the activation is 35.9% (active).

In the case of `CN(C)c1cc(N)c2ccccc2n1` (tested in a mixture with another compound), the activation is 67.2% (active).

For the molecule `CC(C)(C)Nc1nc(-c2ccccn2)nc2ccccc12`, the activation was 57.4% (active).

On to `COc1cc2nc(N3CCN(C(=O)[C@@H]4CCCO4)CC3)nc(N)c2cc1OC`, for which the activation was 43% (active).

As for `Cn1c(=O)n(C)c2cc(C(=O)Nc3ccc4c(c3)OCO4)ccc21`, the activation is 43.2% (active).

Consider `O=C(NCCC1=CCCCC1)C1CCN(Cc2cnn(-c3ccccc3)c2-n2cccc2)CC1`, for which the activation is 29.7% (active).

For `O=[N+]([O-])c1ccc(N2CCNCC2)cc1NCc1cccnc1`, the activation was 52.9% (active).

In the case of `Cc1ccc(C(=O)C[n+]2cc(-c3ccccc3)n3c2CCCCC3)cc1`, the activation was 43.1% (active).

Regarding `CCN1/C(=C/c2ccc3ccc(C)cc3[n+]2CC)Sc2ccccc21`, the activation is 3.38% (inactive).

Turning to `Cc1ccc(-n2c(SCC(=O)N3c4ccccc4Sc4ccccc43)nnc2-c2ccncc2)cc1`, the activation is 21.6% (active).

For `Cc1ccc(C(=O)c2ccc(N3CCN(C)CC3)c([N+](=O)[O-])c2)cc1`, the activation is 9.27% (inactive).

Take `CCN1CCN(c2ccc([N+](=O)[O-])cc2C(=O)c2ccc(Cl)cc2)CC1`: the activation is 50.4% (active).

As to `CN(C)c1cc[n+](Cc2ccccc2)cc1`, the activation was 50.2% (active).

Consider `N=c1c2c3c(sc2ncn1CCCN1CCOCC1)CCCCC3`, for which the activation is 72.9% (active).

As to `N=c1c2c3c(sc2ncn1N)CCCCC3`, the activation was 42.9% (active).

Take `COc1ccc([N+](=O)[O-])cc1N(CC(O)CN(CC(C)C)CC(C)C)S(=O)(=O)c1ccc(C)cc1` (stereo not drawn): the activation was 37.9% (active).

Consider `Cc1nc2ccccc2c2oc(C(=O)NCCCN3CCC(C)CC3)cc12`, for which the activation is 13.8% (active).

Consider `O=C(c1ccccc1F)N(Cc1ccccc1)Cc1ccccc1`, for which the activation is 34.5% (active).

Regarding `CCN(CC)CCCNC(=O)c1cn(C)c2ccc(S(=O)(=O)N(C)C3CCCCC3)cc2c1=O`, the activation is 32.9% (active).

As for `CCN(CC)CCC(c1cc(OC)c(OC)c(OC)c1)c1c(OC)cc(OC)c2c(-c3ccccc3)cc(=O)oc12` (stereo not drawn), the activation is 27.1% (active).

As to `COc1ccc(Nc2cc(C)nc(-n3nc(C)cc3C)n2)cc1`, the activation was 12.6% (active).

On to `O=Cc1ccc(OCc2cn3ccccc3n2)cc1`, for which the activation was 38.8% (active).

With `Cc1cc2c(cc1C)[n+](C)cn2CC(O)COCC1CC=CCC1` (stereo not drawn), the activation was 80.5% (active).

As to `COc1ccccc1NC(=O)C1=C(C)Nc2nc3ccccc3n2C1c1cccs1` (stereo not drawn), the activation is 17.7% (active).

Regarding `Cc1cc(=O)oc2cc(OCCC[n+]3ccccc3)ccc12`, the activation is 61.4% (active).

As to `O=C(CCC1CCN(C(=O)c2cccc(Cl)c2F)CC1)Nc1ccccc1`, the activation is 24.5% (active).
